# Assays:
# Experiment in all cases: DAPPL (digital affinity profiling via proximity ligation, sequencing); 10 mM Tris-HCl pH 7.5, 50 mM NaCl, 1 mM DTT, 4% glycerol, room temperature, 30 min; GST-TFs on glutathione beads, 16-mer random dsDNA library, 0.1% formaldehyde crosslink after washing; high values mean tight binding
# Settings in all cases: protein: recombinant; tags: N-terminal GST; dsDNA, one strand shown
# FLI1 = target: T1, FLI1 (Homo sapiens, UniProt Q01543 1-452)
# T1 sequence: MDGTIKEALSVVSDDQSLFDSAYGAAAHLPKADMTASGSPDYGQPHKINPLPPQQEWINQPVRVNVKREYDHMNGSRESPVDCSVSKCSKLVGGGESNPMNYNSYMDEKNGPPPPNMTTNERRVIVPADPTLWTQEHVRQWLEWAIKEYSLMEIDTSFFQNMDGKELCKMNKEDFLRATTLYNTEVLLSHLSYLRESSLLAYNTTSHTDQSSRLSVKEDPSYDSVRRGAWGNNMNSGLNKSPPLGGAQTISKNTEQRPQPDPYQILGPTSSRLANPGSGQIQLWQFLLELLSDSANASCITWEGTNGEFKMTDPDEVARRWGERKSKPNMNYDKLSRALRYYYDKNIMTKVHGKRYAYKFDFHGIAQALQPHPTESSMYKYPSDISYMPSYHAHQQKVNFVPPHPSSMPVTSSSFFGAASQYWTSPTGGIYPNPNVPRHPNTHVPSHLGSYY
# Outline: (§1)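 Pools were built from human transcription factors expressed in yeast as GST fusions, captured on glutathione beads and DNA-barcoded, along with a tag-only sample. Incubation with 200 nmole of a 16-mer random double-stranded DNA library lasted 30 min at room temperature in Tris/NaCl/DTT/glycerol buffer, and was followed by washing, 0.1% formaldehyde crosslinking, proximity ligation, PCR amplification and Illumina NextSeq500 sequencing. Binding signal is the quotient of each hexamer's read frequency for a factor and its frequency for the tag-only sample.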
# ELK1 = target: T2, ELK1 (Homo sapiens, UniProt P19419 1-428)
# T2 sequence: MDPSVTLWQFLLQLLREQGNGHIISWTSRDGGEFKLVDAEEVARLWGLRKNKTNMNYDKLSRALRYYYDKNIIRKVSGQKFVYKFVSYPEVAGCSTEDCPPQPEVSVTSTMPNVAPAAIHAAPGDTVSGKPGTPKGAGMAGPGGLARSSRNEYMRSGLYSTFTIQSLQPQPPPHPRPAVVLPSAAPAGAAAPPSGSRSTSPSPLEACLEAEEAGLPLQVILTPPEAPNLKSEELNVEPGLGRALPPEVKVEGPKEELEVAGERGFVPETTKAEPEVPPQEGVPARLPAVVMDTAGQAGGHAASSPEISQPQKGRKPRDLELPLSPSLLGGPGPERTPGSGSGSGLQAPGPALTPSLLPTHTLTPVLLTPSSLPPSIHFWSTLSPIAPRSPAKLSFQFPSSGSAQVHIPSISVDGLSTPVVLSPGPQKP
# Outline: as §1
# GABPA = target: T3, GABPA (Homo sapiens, UniProt Q06546 1-454)
# T3 sequence: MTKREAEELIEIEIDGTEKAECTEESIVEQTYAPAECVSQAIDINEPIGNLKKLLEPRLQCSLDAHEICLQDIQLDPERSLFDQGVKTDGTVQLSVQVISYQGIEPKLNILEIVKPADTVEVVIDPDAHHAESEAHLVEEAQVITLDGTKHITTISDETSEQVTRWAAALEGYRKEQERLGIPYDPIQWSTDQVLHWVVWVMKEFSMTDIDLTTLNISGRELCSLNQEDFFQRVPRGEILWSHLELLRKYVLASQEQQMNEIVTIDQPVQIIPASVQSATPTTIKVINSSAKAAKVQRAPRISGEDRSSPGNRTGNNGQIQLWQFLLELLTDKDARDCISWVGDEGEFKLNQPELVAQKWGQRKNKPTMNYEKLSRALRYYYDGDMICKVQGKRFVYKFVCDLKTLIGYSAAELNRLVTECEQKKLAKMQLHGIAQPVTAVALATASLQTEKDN
# Outline: as §1
# ERG = target: T4, ERG (Homo sapiens, UniProt P11308 1-479)
# T4 sequence: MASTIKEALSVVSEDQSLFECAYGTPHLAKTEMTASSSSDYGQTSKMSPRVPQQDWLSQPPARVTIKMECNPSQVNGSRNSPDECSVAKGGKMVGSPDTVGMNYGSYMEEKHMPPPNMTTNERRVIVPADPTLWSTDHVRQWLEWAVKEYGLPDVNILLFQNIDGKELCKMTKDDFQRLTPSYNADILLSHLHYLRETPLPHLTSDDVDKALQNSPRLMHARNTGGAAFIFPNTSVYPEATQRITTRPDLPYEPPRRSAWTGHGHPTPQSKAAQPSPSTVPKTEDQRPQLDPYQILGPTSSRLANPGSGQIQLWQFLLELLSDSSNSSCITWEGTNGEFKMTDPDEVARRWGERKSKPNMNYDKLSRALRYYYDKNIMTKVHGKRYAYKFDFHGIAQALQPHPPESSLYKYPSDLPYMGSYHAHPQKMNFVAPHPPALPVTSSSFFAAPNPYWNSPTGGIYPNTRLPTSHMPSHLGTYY
# Outline: as §1
# ELF1 = ELF1 (Homo sapiens, UniProt P32519 1-619)
# Sequence of ELF1 (P32519 whole entry): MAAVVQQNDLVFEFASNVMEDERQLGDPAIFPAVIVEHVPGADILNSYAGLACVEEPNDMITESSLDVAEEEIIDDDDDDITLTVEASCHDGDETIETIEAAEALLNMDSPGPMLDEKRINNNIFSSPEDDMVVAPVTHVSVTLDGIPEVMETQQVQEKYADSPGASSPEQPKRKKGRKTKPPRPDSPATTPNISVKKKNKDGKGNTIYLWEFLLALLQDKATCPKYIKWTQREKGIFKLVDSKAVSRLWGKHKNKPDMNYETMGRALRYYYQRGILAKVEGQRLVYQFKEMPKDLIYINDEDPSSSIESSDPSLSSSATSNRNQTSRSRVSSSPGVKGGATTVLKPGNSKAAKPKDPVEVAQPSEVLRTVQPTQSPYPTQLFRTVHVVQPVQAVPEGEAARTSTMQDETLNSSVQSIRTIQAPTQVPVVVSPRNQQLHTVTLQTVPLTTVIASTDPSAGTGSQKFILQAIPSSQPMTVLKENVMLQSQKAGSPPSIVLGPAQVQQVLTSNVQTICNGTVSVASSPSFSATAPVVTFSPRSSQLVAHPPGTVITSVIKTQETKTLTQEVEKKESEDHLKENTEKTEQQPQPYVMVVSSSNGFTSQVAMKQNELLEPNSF
# Outline: as §1
# EHF = target: T5, EHF (Homo sapiens, UniProt Q9NZC4 1-300)
# T5 sequence: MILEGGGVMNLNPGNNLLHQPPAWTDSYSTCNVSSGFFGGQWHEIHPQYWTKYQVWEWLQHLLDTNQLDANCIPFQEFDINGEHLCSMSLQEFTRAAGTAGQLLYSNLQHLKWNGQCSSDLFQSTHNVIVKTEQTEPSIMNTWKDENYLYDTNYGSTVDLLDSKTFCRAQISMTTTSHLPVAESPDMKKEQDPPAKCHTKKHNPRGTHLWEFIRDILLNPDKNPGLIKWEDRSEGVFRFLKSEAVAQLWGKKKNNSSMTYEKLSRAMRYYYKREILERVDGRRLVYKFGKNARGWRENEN
# Outline: as §1
# SPI1 = SPI1 (Homo sapiens, UniProt P17947 1-270)
# Outline: as §1
# SPIB = SPIB (Homo sapiens, UniProt Q01892 1-262)
# Sequence of SPIB (Q01892 whole entry): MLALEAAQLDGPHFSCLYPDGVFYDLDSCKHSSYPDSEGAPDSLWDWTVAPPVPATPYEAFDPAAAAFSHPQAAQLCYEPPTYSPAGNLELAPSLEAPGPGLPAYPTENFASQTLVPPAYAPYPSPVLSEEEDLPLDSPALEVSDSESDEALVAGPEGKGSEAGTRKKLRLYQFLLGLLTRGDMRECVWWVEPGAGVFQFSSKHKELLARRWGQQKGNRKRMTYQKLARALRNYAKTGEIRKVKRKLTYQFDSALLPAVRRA
# Outline: as §1
# ELK3 = target: T6, ELK3 (Homo sapiens, UniProt P41970 1-407)
# T6 sequence: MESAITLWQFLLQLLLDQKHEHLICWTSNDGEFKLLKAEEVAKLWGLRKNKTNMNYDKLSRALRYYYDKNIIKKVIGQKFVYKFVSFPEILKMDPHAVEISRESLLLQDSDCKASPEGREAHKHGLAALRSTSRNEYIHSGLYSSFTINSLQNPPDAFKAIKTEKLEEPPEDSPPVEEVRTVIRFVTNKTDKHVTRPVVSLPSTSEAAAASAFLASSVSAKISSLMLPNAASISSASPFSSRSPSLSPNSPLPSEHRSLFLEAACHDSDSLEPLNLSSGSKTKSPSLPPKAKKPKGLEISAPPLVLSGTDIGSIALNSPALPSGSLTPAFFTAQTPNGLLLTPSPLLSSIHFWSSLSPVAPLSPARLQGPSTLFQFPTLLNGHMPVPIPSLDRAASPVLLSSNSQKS
# Outline: as §1
sequence,measurement,setting,value
GTATAT,binding signal,FLI1,"1.13 fold enrichment (6-mer frequency, TF over GST control)"
same,binding signal,ELK1,"1.22 fold enrichment (6-mer frequency, TF over GST control)"
same,binding signal,GABPA,"1.13 fold enrichment (6-mer frequency, TF over GST control)"
same,binding signal,ERG,"1.09 fold enrichment (6-mer frequency, TF over GST control)"
same,binding signal,ELF1,"1.17 fold enrichment (6-mer frequency, TF over GST control)"
same,binding signal,EHF,"1.2 fold enrichment (6-mer frequency, TF over GST control)"
same,binding signal,SPI1,"1.13 fold enrichment (6-mer frequency, TF over GST control)"
same,binding signal,SPIB,"1.23 fold enrichment (6-mer frequency, TF over GST control)"
same,binding signal,ELK3,"1.11 fold enrichment (6-mer frequency, TF over GST control)"
